# Screening data deposited in PubChem by Columbia University Molecular Screening Center.
# Most compounds without a hit are left out; they make up all but 1% or so of the library.
# F-actin modifier = cytoskeleton assembly modification | AID 836 | 91,000 tested, 0.18% active | HUVEC TNFa F-actin phalloidin imaging, high content | inhibition, % at 2 µM;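 active = inhibition above the batch mean plus 3 SD and confirmed as a hit by visual image inspection, cut at about 30% in these data, passing the limit was not always enough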
# HUVEC tox TNFa = toxic to HUVEC cells under TNF alpha stimulation; cell count reduction, % at 2 µM; 93,000 tested, 0.17% active; HUVEC TNFalpha-stimulated, Hoechst cell count, imaging;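 active = cell count reduction exceeding the screen mean by over 5 SD, scaled to untreated wells per plate, cut at about 78% in these data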;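 note: cells counted after 24 h of TNF alpha exposure following the 1 h pretreatment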
# E-sel TNF inh = TNF alpha driven E-selectin expression inhibition; HUVEC TNFa-induced E-selectin immunofluorescence, high content; inhibition, % at 2 µM; 120,000 tested, 0.71% active; AID 1246;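 active = inhibition above the batch mean plus 3 SD, and confirmed as a hit on visual image review, cut at about 43% in these data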;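 note: 0% = TNF-stimulated DMSO wells and 100% = unstimulated control wells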
# VCAM1 TNFa inh = reduces TNF alpha induced VCAM1 expression in HUVEC | AID 802 | 95,000 tested, 0.48% active | inhibition, % at 2 µM | HUVEC TNFa-induced VCAM-1 immunofluorescence, high-content imaging;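 active = inhibition above the batch mean plus 3 SD, with images confirmed as a hit by eye, cut at about 37% in these data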;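 note: 0% = TNF-stimulated DMSO wells and 100% = unstimulated control wells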
# Active calls of the source: *; ? = inconclusive; . = not tested or not shown.
SMILES,F-actin modifier,HUVEC tox TNFa,E-sel TNF inh,VCAM1 TNFa inh
O=c1c2c(n3nnnc3n1-c1ccccc1)-c1ccccc1CC21CCCC1,-17,-28,100*,-3
COc1ccc(-c2nnc(SCC(=O)N3CCOCC3)o2)cc1OC,.,.,96*,.
Cc1c(NC(=O)CN2CCN(c3ccccc3)CC2)c(=O)n(-c2ccccc2)n1C,-22,12,-11,14
O=C(O)C1CCCCC1C(=O)Nc1cc(Cl)ccc1Cl (stereo not drawn),37*,54,-34,10
Cc1cc2nc(-c3ccc(SCc4ccc(C#N)cc4)nc3)[nH]c2cc1C,-9,5,90*,-6
CCc1nc2ccc(F)cc2c(C(=O)NC2CCCCC2C)c1C (stereo not drawn),5,2,.,13
CCN(C(=O)CCS(=O)(=O)c1ccc(Br)cc1)c1ccc2c(c1)OCO2,.,.,96*,.
COC(=O)C(NC(=O)c1c(C)nn(C)c1Cl)c1ccccc1 (stereo not drawn),.,.,-48,.
COc1ccc(-c2cc(C(F)F)n3ncc(C(=O)Nc4cc(C)on4)c3n2)cc1,.,.,-1,.
CCC1(C)Cc2c(sc3nnn(Cc4ccccc4Cl)c(=O)c23)CO1 (stereo not drawn),8,.,15,-14
Cc1nc2ncnn2c(C)c1CCC(=O)NCc1ccccc1,-15,-26,62*,14
O=C1Nc2ccccc2CCC1Sc1nnc(-c2ccc(Cl)cc2)s1 (stereo not drawn),-2,-10,7,12
CC(C)CC(=O)O/N=C1\C(=O)N(Cc2ccc(Cl)cc2)c2ccc([N+](=O)[O-])cc21,4,-16,29,10
CCOC(=O)c1cnc(-c2ccccc2)nc1-c1ccccc1,.,.,11,.
CCC(C)Sc1nc(O)cc(=O)[nH]1 (stereo not drawn),-2,78*,.,15
CCC(Sc1nc2c(c(=O)n1CC)SC(C)C2)C(=O)OC (stereo not drawn),-16,10,65*,-18
O=C(Nc1ccc2nsnc2c1)c1ccc2c(c1)OCO2,12,29,100*,29
CN(C)S(=O)(=O)c1ccc(NS(=O)(=O)/C=C/c2ccccc2)cc1,-2,-46,99*,14
COc1ccc(C(=O)C(CN2CCCC2)c2ccccc2)cc1 (stereo not drawn),7,-4,.,84*
O=C1c2ccccc2NC(c2ccc(Cl)cc2Cl)N1O (stereo not drawn),29,-28,-4,4
O=C(c1ccc(COc2c(F)c(F)cc(F)c2F)o1)N1CCN(c2ccc(Cl)cc2)CC1,-2,5,-22,-12
Cc1c(NC(=O)c2c(N)n(-c3ccccc3)c3nc4ccccc4nc23)c(=O)n(-c2ccccc2)n1C,.,.,77*,.
CCC(NS(=O)(=O)c1ccc(C)cc1)C(=O)Nc1ccc(NC(C)=O)cc1 (stereo not drawn),11,-4,-25,15
CCOC(=O)C1CCCN(Cc2ccccc2F)C1 (stereo not drawn),.,.,75*,.
COc1ccc(CC(=O)NC(C)c2nnc(SCCOc3ccc(OC)cc3)n2C)cc1 (stereo not drawn),7,83*,10,8
SMILES,F-actin modifier,HUVEC tox TNFa,E-sel TNF inh,VCAM1 TNFa inh
CC(C)(C)c1cc(Br)c(O)c(N=Nc2ccc(S(=O)(=O)N3CCOCC3)cc2)c1,.,.,-19,.
N#Cc1cnc(N)c(Br)c1,.,.,-2,.
c1ccc(Cc2nnc(-c3ccccc3)o2)cc1,2,4,-8,-6
Nc1nnc(CCS(=O)(=O)c2ccc(Br)cc2)s1,.,.,-30,.
CCOC(=O)c1[nH]c(C)c(C(=O)c2ccc(C)cc2)c1C,18,33,-16,48*
CC(C)Cc1nnc(NS(C)(=O)=O)s1,16,2,52*,-3
CCN(CC)S(=O)(=O)c1cccc(C(=O)Nc2cccc(C)c2)c1,.,-27,-53,6
CC(CCc1ccccc1)NC(=O)CN1CCN(c2ccc(O)cc2)CC1 (stereo not drawn),.,.,3,.
COC(=O)c1cc(COC(=O)c2ccc(OC)c(S(=O)(=O)N3CCCC3)c2)oc1C,-54,96*,.,64
C=CCN(Cc1nc(-c2ccc(OC)c(OC)c2)oc1C)C1CCS(=O)(=O)C1 (stereo not drawn),.,.,-4,.
CCc1cc(OCCOCCN(C)C)ccc1Cl,.,.,92*,.
COc1ccc(C(=O)/C=C/c2ccc(F)cc2)c(OC(=O)c2ccc([N+](=O)[O-])cc2)c1,-2,-7,70*,-10
CC(C)(CO)NCC(O)Cn1cc(C=O)c2ccccc21 (stereo not drawn),.,.,90*,.
O=C(COc1ccc(Br)cc1)N1CCC(c2ccccc2)C1 (stereo not drawn),-9,13,9,15
C#CC(=O)N(c1cccc(OC)c1)C(C(=O)NC1CCCC1)c1cccs1 (stereo not drawn),-26,22,99*,?
CCNc1nc(C)nc2c1oc1ccccc12,-29,92*,.,52
OCCN=C(c1ccccc1)C12CN3CN(CN(C3)C1)C2,13,-44,.,60*
